Data from the supplement of paper PMC6522484.
± gives the standard deviation of the averaged measurements.

Columns and labels:
DLD1 [1] = assay: cell viability (CellTiter-Glo) relative to plate median (fraction of plate median); higher = more viable cells; settings: 5 µM; treatment time 24 h; reporter: 7TFP
Procedure, shortened: (§1)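 Library compounds, at a final 5 µM, stayed on reporter cells for 24 h. The cells were colorectal cancer lines stably transduced with lentiviral TCF/Wnt firefly luciferase reporters, seeded in 384-well plates 24 h before dosing. Firefly luciferase or CellTiterGlo luminescence from parallel plates was normalised to the plate median in webcellHTS2 (additive, no log transformation), and two independent replicates were averaged.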

HCT116 = assay: as above; settings: 5 µM; treatment time 24 h; reporter: TCF4/Wnt
Procedure, shortened: as §1

SW480 [2] = assay: as above; settings: 5 µM; treatment time 24 h; reporter: 7TFP
Procedure, shortened: as §1

DLD1 [3] = assay: TCF/Wnt firefly luciferase reporter signal relative to plate median (fraction of plate median); higher = higher Wnt reporter signal; settings: 5 µM; treatment time 24 h; reporter: 7TFP
Procedure, shortened: as §1

SW480 [4] = assay: as above; settings: 5 µM; treatment time 24 h; reporter: 7TFP
Procedure, shortened: as §1

SMILES | cell viability (DLD1 [1]) | cell viability (HCT116) | cell viability (SW480 [2]) | TCF/Wnt firefly luciferase reporter signal (DLD1 [3]) | TCF/Wnt firefly luciferase reporter signal (SW480 [4])
C[N+](C)(C)CCOC(N)=O | 0.994 ± 0.023 | 1.15 ± 0.057 | 0.9925 ± 0.0078 | 1.13 ± 0.14 | 0.847 ± 0.064
CC1=Nc2ccc(Cl)cc2S(=O)(=O)N1 | 0.946 ± 0.016 | 1.06 ± 0.12 | 0.975 ± 0.05 | 1.135 ± 0.0071 | 0.86 ± 0.14
N[C@@H](Cc1c[nH]c2ccccc12)C(=O)O | 1.07 ± 0.078 | 1.07 ± 0.014 | 1.03 ± 0.014 | 1.21 ± 0.028 | 1.1 ± 0.05
COc1ccc(C(=O)c2ccccc2O)c(O)c1 | 0.953 ± 0.022 | 0.977 ± 0.0028 | 0.952 ± 0.016 | 1.16 ± 0.042 | 1.06 ± 0.057
CC(C)CC1NC(=O)C2CCCN2C1=O (single isomer, unassigned; isomere) [Cyclo(leucylprolyl) (Isomere)] | 0.919 ± 0.068 | 0.94 ± 0.016 | 1.02 ± 0.054 | 0.69 ± 0.27 | 1.12 ± 0.064
O=c1c2ccccc2oc2ccccc12 | 0.986 ± 0.016 | 0.98 ± 0.043 | 0.98 ± 0.029 | 0.985 ± 0.036 | 0.916 ± 0.03
CC1(C)S[C@@H]2[C@H](NC(=O)[C@H](N)c3ccc(O)cc3)C(=O)N2[C@H]1C(=O)O | 0.928 ± 0.049 | 1.02 ± 0.067 | 0.95 ± 0.016 | 1.11 ± 0.092 | 1.01
CC(=O)OC(C)(C)[C@@H]1Cc2cc3ccc(=O)oc3cc2O1 | 1.06 ± 0.014 | 1.1 ± 0.014 | 1.03 ± 0.062 | 0.896 ± 0.039 | 0.944 ± 0.077
C=CC(C1=CC(=O)C(OC)=CC1=O)c1ccc(OC)cc1 (stereo not given) | 1.06 ± 0.035 | 1.13 ± 0.085 | 1.03 ± 0.054 | 0.988 ± 0.059 | 1 ± 0.11
COc1ccc2c(c1)[C@@]1(C)CCC(=O)C[C@H]1CC2 [5beta-12-METHOXY-4,4-BISNOR-8,11,13-PODOCARPATRIEN-3-ONE] | 0.9975 ± 0.0035 | 1.07 ± 0.071 | 1.01 ± 0.037 | 1.18 ± 0.2 | 1.05 ± 0.057
COC1C(OC(C)=O)C(C)OC(OC2C(Oc3cccc4c(OC(C)=O)c5c(=O)oc6ccc(C)c7c(=O)oc(c34)c5c67)OC(C)C(OC(C)=O)C2OC(C)=O)C1OC(C)=O (stereo not given) [Chartreusin-pentaacetate] | 0.99 ± 0.028 | 1.04 ± 0.14 | 0.932 ± 0.03 | 1.095 ± 0.0071 | 1.1 ± 0.11
C[C@@H]1CC(=O)c2c(ccc3c2C(=O)c2cccc(O)c2C3=O)C1 [Ochromycinone (Isoform A, compound ID 7490)] | 1.06 ± 0.078 | 1.005 ± 0.0071 | 1.02 ± 0.072 | 1 ± 0.023 | 0.997 ± 0.32
CC(=O)O[C@]1(C(C)=O)CC[C@H]2[C@@H]3C=C(Cl)C4=CC(=O)CC[C@]4(C)[C@H]3CC[C@@]21C | 0.905 ± 0.016 | 0.972 ± 0.082 | 1.04 ± 0.042 | 0.9805 ± 0.0064 | 1.06 ± 0.088
NC[C@H]1O[C@H](O[C@H]2[C@H](O)[C@@H](O[C@H]3O[C@H](CO)[C@@H](O)[C@H](N)[C@H]3O)[C@H](N)C[C@@H]2N)[C@H](N)[C@@H](O)[C@@H]1O | 1.11 ± 0.028 | 0.997 ± 0.033 | 1.02 ± 0.052 | 1.03 ± 0.035 | 1.01 ± 0.021
Oc1ccc(Cl)c2cccnc12 | 1.025 ± 0.0071 | 0.988 ± 0.032 | 1.02 ± 0.021 | 0.935 ± 0.069 | 1.09 ± 0.042
O=C(CNC(=O)c1ccc(Cl)cc1)NO | 0.978 ± 0.025 | 1 ± 0.041 | 0.931 ± 0.026 | 1.03 ± 0.048 | 1.13 ± 0.028
O=c1cc(-c2ccc(O)cc2)oc2cc(O[C@@H]3O[C@H](CO)[C@@H](O)[C@H](O)[C@H]3O[C@@H]3OC[C@](O)(CO)[C@H]3O)cc(O)c12 | 0.959 ± 0.052 | 1.04 ± 0.057 | 1 ± 0.021 | 1.045 ± 0.0071 | 1.04 ± 0.057
C=CC(C1=CC(=O)C(OC)=CC1=O)c1ccc(O)cc1 (stereo not given) | 1.01 | 1.1 ± 0.021 | 1.02 | 0.879 ± 0.0028 | 0.877 ± 0.12
CCCOc1ccc(C(=O)OCCN(CC)CC)cc1N | 0.9545 ± 0.0064 | 0.994 ± 0.051 | 0.95 ± 0.038 | 0.97 ± 0.057 | 1.095 ± 0.0071
COc1cc2occ(-c3ccccc3)c(=O)c2c(OC)c1C | 0.982 ± 0.015 | 1 ± 0.025 | 0.958 ± 0.021 | 1.15 ± 0.16 | 1.12 ± 0.05
Cc1cccc(C)c1OCC(C)N (stereo not given) | 0.988 ± 0.059 | 0.983 ± 0.12 | 1.06 | 1.19 ± 0.078 | 1.05 ± 0.1
CCN(Cc1ccncc1)C(=O)C(CO)c1ccccc1 (stereo not given) | 0.9915 ± 0.0035 | 0.976 ± 0.048 | 1.04 ± 0.021 | 1.04 ± 0.057 | 1.08 ± 0.078
CC[C@H]1OC(=O)[C@H](C)C(=O)[C@H](C)[C@@H](O[C@@H]2O[C@H](C)C[C@H](N(C)C)[C@H]2O)[C@](C)(OC)C[C@@H](C)C(=O)[C@H](C)[C@H]2N(CCCCn3cnc(-c4cccnc4)c3)C(=O)O[C@]12C | 0.997 ± 0.018 | 0.968 ± 0.1 | 1.02 ± 0.04 | 1.07 ± 0.05 | 1.07 ± 0.035
CCCCNc1cc(C(=O)O)cc(S(N)(=O)=O)c1Oc1ccccc1 | 1.015 ± 0.0071 | 0.947 ± 0.022 | 1.04 ± 0.035 | 1.03 ± 0.16 | 1.06 ± 0.057
Cc1nnc(SCC2=C(C(=O)O)N3C(=O)[C@@H](NC(=O)Cn4cnnn4)[C@H]3SC2)s1 | 0.941 ± 0.035 | 0.941 ± 0.011 | 0.962 ± 0.044 | 0.942 ± 0.15 | 0.834 ± 0.16
